Test results from the supplement of paper PMC10849652.
Targets with a hit are over-represented here; the source holds about 7,900 in all. About 0.6% of all pairs of compound and target were hits.

Experiments:
Experiment in all cases: log2 fold change, soluble protein after heating vs DMSO (PISA); higher = thermal stabilisation; K562 cells, 10 uM, 30 min; active = over 0.2 and 3.5 SD of the protein, either way, in both replicates (recomputed)
erlotinib = compound: C#Cc1cccc(Nc2ncnc3cc(OCCOC)c(OCCOC)cc23)c1 [erlotinib]
In short: (§1)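 Quantification of soluble protein used TMTpro 16plex LC-MS/MS, with channel sums equalised. Samples were the supernatant after 21,000xg for 90 min of pooled aliquots from K562 cells (2×10^6 cells/mL) treated with 10 μM compound for 30 min, heated for 3 min over 48°C-58°C, and extracted in PBS with 0.5% NP-40 at 4°C. Values, from duplicates, describe thermal stability against control samples on a log2 fold-change scale.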

[1] = compound: C/C(=N\NC(=O)C1=CC(=CC=C1)S(=O)(=O)N2CCOCC2)/C3=C(C=CC(=C3)Cl)O
In short: as §1

[2] = compound: C1=CC(=C(C=C1Cl)C2=NC3=NC=CN=C3C(=N2)NC4=CC=NC=C4)F
In short: as §1

[3] = compound: C1=CC(=CC=C1C2=NC3=C(N2)C=C(C=C3)C(=O)N)OC4=CC=C(C=C4)Cl
In short: as §1

[4] = compound: C1=CC2=C(C=CC(=C2)/C=C\3/C(=O)NC(=NCC4=CC=CS4)S3)N=C1
In short: as §1

[5] = compound: C1=CC2=NC=CN=C2C=C1/C=C/3\C(=O)NC(=O)S3
In short: as §1

[6] = compound: C1=CC=C(C=C1)C2=NC(=C(N2)C3=CC=NC=C3)C4=CC(=C(C=C4)Cl)O
In short: as §1

[7] = compound: C1=CC=C2C(=C1)C3=NNC4=CC=CC(=C43)C2=O
In short: as §1

[8] = compound: C1CCN(C1)C(=O)NC2=CC=CC(=C2)NC3=NC=C(C(=N3)NCCC4=CN=CN4)Br
In short: as §1

[9] = compound: C1CN(CCC1(CC2=CC=C(C=C2)Cl)N)C3=NC=NC4=C3C=CN4
In short: as §1

Measured: log2 fold change

NHLRC2 (UniProt Q8NBF2)
Sequence of UniProt Q8NBF2 (Q8NBF2 whole entry, looked up): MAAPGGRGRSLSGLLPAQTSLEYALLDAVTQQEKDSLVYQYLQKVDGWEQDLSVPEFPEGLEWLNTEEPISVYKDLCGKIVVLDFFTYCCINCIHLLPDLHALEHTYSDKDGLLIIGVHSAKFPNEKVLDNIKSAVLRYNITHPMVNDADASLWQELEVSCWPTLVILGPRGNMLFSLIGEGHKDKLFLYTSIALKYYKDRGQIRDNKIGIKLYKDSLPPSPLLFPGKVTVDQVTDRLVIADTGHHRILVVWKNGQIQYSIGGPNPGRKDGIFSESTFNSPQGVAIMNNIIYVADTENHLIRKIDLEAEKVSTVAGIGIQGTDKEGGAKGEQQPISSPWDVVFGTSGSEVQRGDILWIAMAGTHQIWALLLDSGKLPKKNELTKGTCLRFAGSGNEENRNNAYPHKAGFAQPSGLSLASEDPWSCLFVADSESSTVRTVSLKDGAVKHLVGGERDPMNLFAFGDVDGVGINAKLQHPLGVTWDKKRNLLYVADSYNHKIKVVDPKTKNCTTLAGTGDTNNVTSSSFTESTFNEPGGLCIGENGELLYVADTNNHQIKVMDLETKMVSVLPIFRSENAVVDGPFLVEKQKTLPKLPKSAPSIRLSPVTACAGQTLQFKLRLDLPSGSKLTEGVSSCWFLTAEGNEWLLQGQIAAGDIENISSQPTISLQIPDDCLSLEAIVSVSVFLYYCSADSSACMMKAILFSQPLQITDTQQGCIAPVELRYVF
inactive: erlotinib 0.035 | [1] 0 | [2] -0.059 | [3] 0.057 | [4] 0.065 | [5] -0.074 | [6] -0.114 | [7] 0.042 | [8] 0.051 | [9] 0.001

MITD1 (UniProt Q8WV92)
Sequence of UniProt Q8WV92 (Q8WV92 whole entry, looked up): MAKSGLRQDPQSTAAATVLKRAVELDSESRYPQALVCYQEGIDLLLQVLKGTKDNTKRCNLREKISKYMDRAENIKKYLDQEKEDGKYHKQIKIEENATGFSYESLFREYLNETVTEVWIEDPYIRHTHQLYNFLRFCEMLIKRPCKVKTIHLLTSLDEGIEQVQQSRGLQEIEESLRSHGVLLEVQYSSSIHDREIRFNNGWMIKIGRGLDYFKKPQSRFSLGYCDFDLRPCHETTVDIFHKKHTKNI
inactive: erlotinib 0.011 | [1] -0.009 | [2] 0.148 | [3] 0.037 | [4] 0.044 | [5] 0.036 | [6] -0.015 | [7] 0.101 | [8] 0.03 | [9] -0.024

NDUFAF6 (UniProt Q330K2)
Sequence of UniProt Q330K2 (Q330K2 whole entry, looked up): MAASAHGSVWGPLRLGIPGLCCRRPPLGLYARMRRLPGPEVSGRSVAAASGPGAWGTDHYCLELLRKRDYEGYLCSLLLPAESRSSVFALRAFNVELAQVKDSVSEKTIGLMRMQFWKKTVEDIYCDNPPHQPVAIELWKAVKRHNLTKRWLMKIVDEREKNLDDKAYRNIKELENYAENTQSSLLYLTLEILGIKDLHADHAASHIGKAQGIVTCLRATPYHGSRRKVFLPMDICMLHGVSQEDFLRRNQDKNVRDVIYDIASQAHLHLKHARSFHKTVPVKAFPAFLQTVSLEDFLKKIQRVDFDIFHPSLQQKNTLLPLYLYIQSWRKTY
inactive: erlotinib 0.028 | [1] -0.009 | [2] 0.059 | [3] 0.058 | [4] 0.071 | [5] 0.12 | [6] 0.065 | [7] -0.051 | [8] 0.049 | [9] 0.074

NDUFA9 (UniProt Q16795)
Sequence of UniProt Q16795 (Q16795 whole entry, looked up): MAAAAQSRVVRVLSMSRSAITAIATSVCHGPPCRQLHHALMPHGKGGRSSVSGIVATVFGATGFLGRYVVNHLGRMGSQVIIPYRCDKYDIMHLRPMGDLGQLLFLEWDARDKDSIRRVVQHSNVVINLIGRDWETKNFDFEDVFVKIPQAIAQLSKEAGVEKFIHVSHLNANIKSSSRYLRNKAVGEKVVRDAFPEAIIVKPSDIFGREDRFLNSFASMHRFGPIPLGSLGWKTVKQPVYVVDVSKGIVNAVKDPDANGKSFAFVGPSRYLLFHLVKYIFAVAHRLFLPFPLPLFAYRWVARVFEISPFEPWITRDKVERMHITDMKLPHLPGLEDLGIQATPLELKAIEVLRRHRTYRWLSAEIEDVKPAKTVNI
inactive: erlotinib -0.031 | [1] 0.035 | [2] 0.059 | [3] 0.03 | [4] 0.031 | [5] -0.016 | [6] 0.025 | [7] 0.047 | [8] 0.005 | [9] 0.024

MRPS10 (UniProt P82664)
inactive: erlotinib -0.036 | [1] -0.089 | [2] -0.103 | [3] 0.048 | [4] 0.102 | [5] 0.023 | [6] -0.037 | [7] 0.04 | [8] 0.001 | [9] -0.012

PAFAH1B3 (UniProt Q15102)
inactive: erlotinib 0.028 | [1] 0.091 | [2] 0.029 | [3] 0.017 | [4] 0.148 | [5] -0.038 | [6] 0.085 | [7] 0.061 | [8] -0.058 | [9] 0.032

MT-ND4 (UniProt P03905)
Sequence of UniProt P03905 (P03905 whole entry, looked up): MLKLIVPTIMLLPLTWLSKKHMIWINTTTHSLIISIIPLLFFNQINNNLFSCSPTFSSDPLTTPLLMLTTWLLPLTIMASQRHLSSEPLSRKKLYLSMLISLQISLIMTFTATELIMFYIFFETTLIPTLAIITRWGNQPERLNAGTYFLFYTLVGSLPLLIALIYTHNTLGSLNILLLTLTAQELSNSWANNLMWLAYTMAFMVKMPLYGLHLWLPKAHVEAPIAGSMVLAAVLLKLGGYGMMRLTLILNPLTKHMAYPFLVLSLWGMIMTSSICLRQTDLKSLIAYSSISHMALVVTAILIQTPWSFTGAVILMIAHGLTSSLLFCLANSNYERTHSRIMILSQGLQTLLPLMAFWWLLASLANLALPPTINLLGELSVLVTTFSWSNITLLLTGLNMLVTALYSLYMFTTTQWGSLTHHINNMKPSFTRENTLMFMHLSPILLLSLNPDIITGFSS
inactive: erlotinib 0.152 | [1] -0.077 | [2] 0.053 | [3] -0.028 | [4] -0.026 | [5] 0.044 | [6] -0.009 | [7] 0.078 | [8] -0.007 | [9] -0.036

MTHFD1 (UniProt P11586)
inactive: erlotinib 0.06 | [1] 0.058 | [2] 0.074 | [3] -0.019 | [4] 0.019 | [5] -0.021 | [6] 0.05 | [7] 0.01 | [8] 0.013 | [9] 0.032

NECTIN2 (UniProt Q92692)
inactive: erlotinib 0.002 | [1] 0.005 | [2] 0.064 | [3] -0.006 | [4] 0.002 | [5] 0.008 | [6] -0.04 | [7] -0.041 | [8] -0.045 | [9] 0.077

NDUFB7 (UniProt P17568)
Sequence of UniProt P17568 (P17568 whole entry, looked up): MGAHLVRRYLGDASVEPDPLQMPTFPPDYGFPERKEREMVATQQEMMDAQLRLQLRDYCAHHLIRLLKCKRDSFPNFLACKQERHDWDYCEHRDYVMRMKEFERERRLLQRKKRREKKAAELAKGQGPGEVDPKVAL
inactive: erlotinib -0.027 | [1] 0.015 | [2] 0.038 | [3] 0.04 | [4] -0.011 | [5] 0.061 | [6] 0.031 | [7] -0.007 | [8] 0.037 | [9] 0.041

NUP160 (UniProt Q12769)
inactive: erlotinib 0.001 | [1] 0.022 | [2] 0.01 | [3] -0.024 | [4] -0.006 | [5] 0.045 | [6] -0.017 | [7] -0.091 | [8] -0.085 | [9] -0.025

OXSR1 (UniProt O95747)
Sequence of UniProt O95747 (O95747 whole entry, looked up): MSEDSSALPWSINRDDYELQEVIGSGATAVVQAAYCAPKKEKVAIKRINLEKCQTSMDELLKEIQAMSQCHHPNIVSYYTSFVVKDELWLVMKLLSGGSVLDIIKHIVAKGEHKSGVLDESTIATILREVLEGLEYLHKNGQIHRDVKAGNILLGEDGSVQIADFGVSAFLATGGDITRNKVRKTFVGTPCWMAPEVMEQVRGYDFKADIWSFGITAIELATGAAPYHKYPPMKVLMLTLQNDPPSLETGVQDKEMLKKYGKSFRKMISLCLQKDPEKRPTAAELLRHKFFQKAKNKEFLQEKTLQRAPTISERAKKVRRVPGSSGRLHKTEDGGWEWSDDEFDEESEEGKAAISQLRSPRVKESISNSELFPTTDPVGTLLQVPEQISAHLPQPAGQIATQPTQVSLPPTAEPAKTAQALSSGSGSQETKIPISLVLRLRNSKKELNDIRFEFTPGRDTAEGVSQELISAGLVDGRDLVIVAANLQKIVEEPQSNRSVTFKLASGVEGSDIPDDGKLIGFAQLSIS
inactive: erlotinib 0.042 | [1] 0.091 | [2] -0.024 | [3] -0.056 | [4] 0.106 | [5] 0.004 | [6] 0.039 | [7] 0.054 | [8] -0.008 | [9] 0.007

MRPS2 (UniProt Q9Y399)
inactive: erlotinib 0.004 | [1] -0.064 | [2] -0.083 | [3] 0.052 | [4] 0.093 | [5] 0.01 | [6] 0.083 | [7] -0.033 | [8] -0.01 | [9] -0.112

PAK1 isoform 2 (UniProt Q13153)
inactive: erlotinib 0.063 | [1] 0.105 | [2] 0.067 | [3] -0.013 | [4] 0.009 | [5] 0.086 | [6] 0.027 | [7] -0.008 | [8] 0.014 | [9] 0.083

NCK1 (UniProt P16333)
inactive: erlotinib 0.045 | [1] 0.206 | [2] -0.066 | [3] 0 | [4] 0.179 | [5] -0.019 | [6] -0.084 | [7] 0 | [8] -0.135 | [9] -0.081

NSMCE2 (UniProt Q96MF7)
Sequence of UniProt Q96MF7 (Q96MF7 whole entry, looked up): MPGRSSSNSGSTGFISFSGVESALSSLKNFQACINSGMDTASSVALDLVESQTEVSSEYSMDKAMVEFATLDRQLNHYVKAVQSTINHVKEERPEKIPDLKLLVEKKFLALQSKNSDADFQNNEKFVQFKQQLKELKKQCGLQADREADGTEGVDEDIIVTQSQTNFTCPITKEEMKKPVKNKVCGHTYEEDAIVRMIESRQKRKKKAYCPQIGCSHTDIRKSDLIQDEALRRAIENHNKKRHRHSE
inactive: erlotinib -0.076 | [1] 0.012 | [2] -0.078 | [3] 0.009 | [4] 0.023 | [5] -0.096 | [6] 0.04 | [7] -0.058 | [8] -0.001 | [9] 0.008

MYH10 isoform 3 (UniProt P35580)
inactive: erlotinib -0.002 | [1] 0.043 | [2] 0.089 | [3] -0.032 | [4] 0.006 | [5] 0.01 | [6] 0.034 | [7] 0.021 | [8] 0.015 | [9] -0.024

OTUD6B (UniProt Q8N6M0)
Sequence of UniProt Q8N6M0 (Q8N6M0 whole entry, looked up): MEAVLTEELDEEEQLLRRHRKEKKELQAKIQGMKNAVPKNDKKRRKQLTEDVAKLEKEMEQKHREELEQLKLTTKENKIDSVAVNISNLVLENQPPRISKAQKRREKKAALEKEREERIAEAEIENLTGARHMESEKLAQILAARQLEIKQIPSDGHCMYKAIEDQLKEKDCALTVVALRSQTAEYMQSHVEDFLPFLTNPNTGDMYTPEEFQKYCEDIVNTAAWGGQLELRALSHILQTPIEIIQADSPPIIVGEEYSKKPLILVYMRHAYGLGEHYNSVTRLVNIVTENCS
inactive: erlotinib 0.053 | [1] 0.117 | [2] -0.103 | [3] 0.019 | [4] 0.142 | [5] 0.032 | [6] -0.001 | [7] 0.051 | [8] -0.014 | [9] -0.055

NKAP (UniProt Q8N5F7)
Sequence of UniProt Q8N5F7 (Q8N5F7 whole entry, looked up): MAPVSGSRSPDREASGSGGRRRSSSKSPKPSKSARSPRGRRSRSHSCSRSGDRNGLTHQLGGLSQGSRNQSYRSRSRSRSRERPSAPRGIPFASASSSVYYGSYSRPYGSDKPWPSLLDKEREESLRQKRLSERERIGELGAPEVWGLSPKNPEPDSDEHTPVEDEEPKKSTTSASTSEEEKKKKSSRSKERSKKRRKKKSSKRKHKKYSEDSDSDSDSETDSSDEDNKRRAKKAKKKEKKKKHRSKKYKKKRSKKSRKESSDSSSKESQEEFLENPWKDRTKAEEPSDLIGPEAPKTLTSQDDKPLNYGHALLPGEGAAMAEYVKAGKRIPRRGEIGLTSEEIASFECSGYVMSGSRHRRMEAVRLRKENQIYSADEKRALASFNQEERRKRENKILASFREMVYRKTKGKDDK
inactive: erlotinib 0.029 | [1] 0.023 | [2] -0.041 | [3] 0.041 | [4] -0.189 | [5] -0.047 | [6] -0.085 | [7] -0.051 | [8] -0.064 | [9] -0.007

NME1 isoform 2 (UniProt P15531)
Sequence of UniProt P15531 (P15531 whole entry, looked up): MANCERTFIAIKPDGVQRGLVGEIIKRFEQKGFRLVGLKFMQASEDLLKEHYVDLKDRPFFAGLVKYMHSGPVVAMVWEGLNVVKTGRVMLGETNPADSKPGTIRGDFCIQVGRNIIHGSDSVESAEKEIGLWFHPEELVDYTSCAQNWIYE
inactive: erlotinib 0.034 | [1] -0.015 | [2] 0.038 | [3] 0.092 | [4] 0.063 | [5] -0.05 | [6] -0.048 | [7] -0.001 | [8] 0.032 | [9] 0.074

NCAPD2 (UniProt Q15021)
inactive: erlotinib 0.029 | [1] 0.107 | [2] 0.005 | [3] -0.05 | [4] 0.024 | [5] 0.04 | [6] 0.013 | [7] 0.022 | [8] -0.001 | [9] -0.103

NSMCE4A (UniProt Q9NXX6)
Sequence of UniProt Q9NXX6 (Q9NXX6 whole entry, looked up): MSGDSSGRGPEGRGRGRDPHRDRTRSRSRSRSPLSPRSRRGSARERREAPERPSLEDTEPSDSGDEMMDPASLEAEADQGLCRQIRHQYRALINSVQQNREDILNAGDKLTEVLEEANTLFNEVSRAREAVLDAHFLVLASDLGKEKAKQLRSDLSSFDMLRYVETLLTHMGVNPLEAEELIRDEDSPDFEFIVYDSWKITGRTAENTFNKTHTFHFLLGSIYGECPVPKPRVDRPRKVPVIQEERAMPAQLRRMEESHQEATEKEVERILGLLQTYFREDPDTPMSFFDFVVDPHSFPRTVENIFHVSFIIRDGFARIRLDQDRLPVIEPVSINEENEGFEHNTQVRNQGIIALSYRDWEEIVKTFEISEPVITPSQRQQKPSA
inactive: erlotinib -0.044 | [1] 0.028 | [2] -0.002 | [3] 0.072 | [4] 0.182 | [5] -0.138 | [6] -0.031 | [7] -0.192 | [8] 0.056 | [9] 0.117

MRPL34 (UniProt Q9BQ48)
inactive: erlotinib -0.029 | [1] -0.167 | [2] -0.116 | [3] 0.101 | [4] -0.048 | [5] -0.03 | [6] 0.006 | [7] 0.018 | [8] -0.004 | [9] -0.174

PAAF1 (UniProt Q9BRP4)
Sequence of UniProt Q9BRP4 (Q9BRP4 whole entry, looked up): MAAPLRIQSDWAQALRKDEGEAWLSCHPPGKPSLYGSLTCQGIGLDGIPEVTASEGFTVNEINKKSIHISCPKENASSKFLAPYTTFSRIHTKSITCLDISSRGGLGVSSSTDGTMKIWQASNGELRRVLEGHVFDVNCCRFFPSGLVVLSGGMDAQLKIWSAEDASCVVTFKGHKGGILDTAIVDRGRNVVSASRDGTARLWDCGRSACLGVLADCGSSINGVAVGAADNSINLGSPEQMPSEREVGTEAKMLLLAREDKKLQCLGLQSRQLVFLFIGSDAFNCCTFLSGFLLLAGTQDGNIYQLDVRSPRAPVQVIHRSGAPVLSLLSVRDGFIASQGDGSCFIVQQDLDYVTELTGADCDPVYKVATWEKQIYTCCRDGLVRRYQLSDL
inactive: erlotinib 0.038 | [1] 0.032 | [2] 0.097 | [3] 0.068 | [4] -0.009 | [5] 0.009 | [6] 0.027 | [7] 0 | [8] 0.003 | [9] 0.009

NEU1 (UniProt Q99519)
inactive: erlotinib 0.001 | [1] -0.05 | [2] -0.027 | [3] 0.101 | [4] 0.003 | [5] 0 | [6] -0.018 | [7] -0.011 | [8] 0.012 | [9] -0.047

NEMP1 (UniProt O14524)
inactive: erlotinib -0.003 | [1] -0.011 | [2] -0.027 | [3] 0.023 | [4] 0.049 | [5] 0.016 | [6] -0.056 | [7] -0.162 | [8] 0.068 | [9] 0.048

NUDT16 (UniProt Q96DE0)
Sequence of UniProt Q96DE0 (Q96DE0 whole entry, looked up): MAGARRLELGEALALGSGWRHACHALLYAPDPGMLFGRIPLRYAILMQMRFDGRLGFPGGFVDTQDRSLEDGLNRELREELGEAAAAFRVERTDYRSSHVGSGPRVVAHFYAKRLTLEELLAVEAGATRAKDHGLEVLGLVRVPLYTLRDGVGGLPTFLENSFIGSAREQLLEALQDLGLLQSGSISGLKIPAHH
inactive: erlotinib 0.081 | [1] 0 | [2] 0.111 | [3] 0.01 | [4] -0.034 | [5] -0.004 | [6] 0.014 | [7] 0.026 | [8] -0.085 | [9] 0.081

NR2C2 isoform 2 (UniProt P49116)
inactive: erlotinib -0.001 | [1] -0.067 | [2] -0.011 | [3] 0.006 | [4] 0.019 | [5] -0.039 | [6] -0.003 | [7] -0.091 | [8] 0.074 | [9] 0.007

NDUFS8 (UniProt O00217)
inactive: erlotinib 0.015 | [1] 0.045 | [2] 0.023 | [3] 0.033 | [4] 0.039 | [5] 0.027 | [6] 0.029 | [7] 0.007 | [8] 0.014 | [9] 0.035

OPA1 isoform 2 (UniProt O60313)
inactive: erlotinib 0.041 | [1] 0.081 | [2] 0.031 | [3] -0.021 | [4] 0.07 | [5] 0.01 | [6] 0.126 | [7] 0.027 | [8] -0.006 | [9] 0.078
